Source: PubChem
Shown are actives, neighbours in structure and some others; about 5.4% of the full set was active somewhere.
Six1-Eya2 blk: blocks human Six1 binding to Eya2; Q15475+O00167; AlphaScreen GST-Six1/His-Eya2 binding, biochemical; stronger effect = lower value; activity change, % (concentration not given with the values); 0.56% of 360,000 active; AID 651725; in the data active = activity change below about -65%; inconclusive = mostly about -30% to -63%; also: % is scaled to controls: 0 for no effect and ±100 for the full control effect
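GST-Six1 + His-Eya2 (5X stock: 250/500 nM); Tris pH 8.0, 300 mM NaCl, 0.05% BSA, 0.02% Tween 20; GSH donor/Ni acceptor beads; 1 h 37 °C dark; AlphaScreen readout.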
p53 reactivation: mutant p53 re-activation in reporter cells; H1299 p53-A138V BP100-luciferase reporter, luminescence, 24 h; AID 504706; Potency, µM (doses to about 92.2 µM), inactives show top-dose activity change, positive = activation, actives largely listed as activators; 0.063% of 320,000 active; also: potency is read from the fitted curve at half-maximal effect; % of control where 0% means no effect; nearly all actives have a fitted effect of over 45% in size
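p53-null H1299 cells stably carrying temperature-sensitive p53-A138V and a BP100-luciferase reporter were pinned with compounds (4-point, 1:5 series) and held 24 hrs at 37 deg C. Luminescence was read 10 min after detection reagent.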
RORg inh: inhibitors of mouse ROR gamma transcriptional activity; AID 2551; P51450; 5.4% of 310,000 active; Potency, µM (series often up to 53.6 µM), for the others: at the highest dose activity change, negative = inhibition, most hits filed as inhibitors; Drosophila S2 Gal4-RORgamma UAS-luciferase reporter, 20 h; also: potency is read from the fitted curve at half-maximal effect; % is scaled to controls: 0 for no effect and ±100 for the full control effect; nearly all actives have a fitted effect of over 60% in size
Target sequence (P51450 whole entry, looked up, the tested form may be a part): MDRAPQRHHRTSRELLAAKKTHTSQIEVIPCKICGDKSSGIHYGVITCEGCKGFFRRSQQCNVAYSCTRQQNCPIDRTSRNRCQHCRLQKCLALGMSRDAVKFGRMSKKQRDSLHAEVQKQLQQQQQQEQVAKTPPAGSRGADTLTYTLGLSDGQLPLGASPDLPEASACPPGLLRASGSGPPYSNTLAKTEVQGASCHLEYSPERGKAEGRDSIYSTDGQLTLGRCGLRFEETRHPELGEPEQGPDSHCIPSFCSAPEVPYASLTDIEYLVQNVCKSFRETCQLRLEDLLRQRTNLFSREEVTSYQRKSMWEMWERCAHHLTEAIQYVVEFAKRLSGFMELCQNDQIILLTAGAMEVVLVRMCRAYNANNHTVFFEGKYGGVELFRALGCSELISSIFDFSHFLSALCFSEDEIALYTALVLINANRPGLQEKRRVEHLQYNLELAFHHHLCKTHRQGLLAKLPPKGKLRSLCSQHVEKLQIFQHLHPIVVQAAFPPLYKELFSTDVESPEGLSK
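Drosophila S2 cells stably expressing Gal4-DBD/mouse RORγ fusion under metallothionein promoter plus UAS-luciferase; compound 1 h, then 700 uM CuSO4 induction for 20 h at ambient temperature; inhibition read as reduced luminescence.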
Gal4-VP16 FLuc: inhibits Gal4-VP16 luciferase reporter, ROR gamma counter-screen | 3.5% of 310,000 active | Drosophila S2 Gal4-VP16 UAS-luciferase, luminescence, 20 h | AID 2546 | Potency, µM (series often up to 53.6 µM), for the others: at the highest dose activity, negative = inhibition, actives largely listed as inhibitors;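 also: Gal4-VP16 expression switched on by copper sulfate through the metallothionein promoter; potency is read from the fitted curve at half-maximal effect; % is scaled to controls: 0 for no effect and ±100 for the full control effect; nearly all actives have a fitted effect of over 50% in size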
CtBP-E1A blk: CtBP/E1A binding inhibition | AlphaScreen GST-E1A/His-CtBP binding, 1536-well; stronger effect = lower value | activity change, % (concentration not given with the values) | 0.49% of 340,000 active; in the data active = activity change below about -65%; inconclusive = mostly about -30% to -63%; also: % is scaled to controls: 0 for no effect and ±100 for the full control effect
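Steps: dispense buffer (Tris pH 8.0, NaCl 300 mM, TCEP 1 mM, BSA, Tween 20); add 5X protein mix (GST-E1A, His-CtBP, 125 nM each); pin 23 nL compound; 2 h at 37 °C, dark; add 5X beads (50 ug/mL); 1 h; read.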
Active calls of the source: *; ? = inconclusive; . = not tested or not shown; [ ] = remark or other dose. Unless noted, calls follow the shape of the dose curve; as a rule, active = well fitted curve in the direction sought with a large enough effect; inconclusive = small, poorly fitted or top-dose-only effect, or another doubt; inactive = no such curve, though single readings can be large; an effect the other way counts as inactive or inconclusive.

SMILES	Six1-Eya2 blk	p53 reactivation	RORg inh	Gal4-VP16 FLuc	CtBP-E1A blk
COc1ccccc1/C=N/NC(=O)C(=O)Nc1ccccc1OC(F)(F)C(F)F	0.0	2.2%	-5.4%	0.9%	7.8
Cc1cc(C)nc(Nc2n[nH]c(COc3ccc(Cl)cc3)n2)n1	7.4	20.0%	-22.1%	-10.8%	3.3
CCOC(=O)C1OC1c1ccccc1 (configuration not stated)	.	.	-12.9%	-10.1%	.
CCC(Cc1ccccc1)NC(=O)CCn1cccc1 (configuration not stated)	-3.0	-7.7%	24.9%	1.2%	-4.2
O=C(Nc1ccc(-n2cnnn2)cc1)c1cn2ccccc2n1	7.0	13.0%	4.0%	-8.9%	-16.9
COC(=O)CC(N)c1ccc(Br)cc1 (configuration not stated)	-2.0	-2.4%	17.6%	0.3%	0.0
CNC(=O)CS(=O)CC(=O)Nc1cc(OCCOC)c(Cl)cc1Cl (configuration not stated)	5.3	-2.0%	1.0%	5.6%	5.1
COCCNc1nc(C)nc2c1nc(-c1ccccc1)n2CCN(C)C	.	.	-20.3%	-9.0%	.
CCOC(=O)C1(CCc2ccccc2)CCN(Cc2nccn2CC)CC1	-1.3	0.1%	7.08µM*	11.2µM*	5.7
Cc1onc(-c2ccccc2)c1C(=O)Nc1nnc(N2CCCCCC2)s1	-9.3	1.2%	?	0.355µM*	3.1
CCc1ccccc1NC(=O)CCCSc1nc2ccccc2s1	4.4	7.3%	?	?	.
CC(C1CC1)N(Cc1ccccc1)C(=S)Nc1cccc(C(F)(F)F)c1 (configuration not stated)	3.1	3.8%	11.2µM*	?	10.3
Cc1cc(C(=O)Nc2ccccc2N2CCOCC2)ccc1[N+](=O)[O-]	0.2	-5.0%	-21.3%	-7.4%	3.7
CC(C)C[C@@H](CC(=O)N[C@H](CC(=O)N[C@@H]1CCCC[C@H]1C(=O)N[C@H](CC(=O)N[C@@H](CCC(=O)O)CC(=O)O)Cc1c[nH]c2ccccc12)C(C)C)NC(=O)[C@@H]1CCCC[C@H]1N	.	.	-7.0%	-1.9%	.
CCn1c(COc2cccc(C)c2C)nnc1SCC(=O)N1CCN(c2ccc(OC)cc2)CC1	-2.9	9.2%	11.4%	0.891µM*	3.0
Cc1cc(C)c2nc(NC(=O)c3ccc(OCC4CCCO4)cc3)sc2c1 (configuration not stated)	-3.9	?	1µM*	-17.1%	.
CN1CCN(c2ncnc3c2ncn3[C@H]2CN(Cc3ccc(-c4ccccc4)cc3)C[C@@H](CO)O2)CC1	-17.1	.	.	.	-15.5
COc1cnc(-c2ccccn2)nc1Sc1c(Cl)cccc1Cl	-9.2	-4.0%	3.16µM*	10µM*	-20.7
FC(F)(F)c1ccc(-c2nc3ccccc3s2)cc1	3.5	.	.	.	13.2
CCOC(=O)c1c2c3c(cccc3n(C)c1=O)C(=O)c1ccccc1-2	-68.6*	0.5%	-17.5%	-15.0%	-82.7*
COc1cccc(N2CCN(C(=S)NCCc3ccccc3)CC2)c1	-11.9	3.9%	25.1µM*	?	-5.2
Cc1sc(NC(=O)/C=C/c2ccco2)c(C(=O)OC(C)C)c1C	3.0	-3.8%	?	15.8µM*	10.2
C/C(=N\NC(=O)c1cccc(S(=O)(=O)N2CCCC2)c1)c1cccs1	1.9	1.3%	12.6µM*	?	11.6
CCc1ccc(C(C)NC(=S)NCc2ccc(F)cc2)cc1 (configuration not stated)	2.4	3.7%	2.24µM*	5.01µM*	1.0
C=CCn1c(SCC(=O)Nc2sccc2C(N)=O)nc2sc(C)c(C)c2c1=O	10.1	3.1%	10.4%	22.0%	0.0
SMILES	Six1-Eya2 blk	p53 reactivation	RORg inh	Gal4-VP16 FLuc	CtBP-E1A blk
COc1ccc(C2CC(=O)Oc3cc(C)c(Cl)c(C)c32)cc1 (configuration not stated)	2.4	-7.0%	?	31.6µM*	4.6
CCOC(=O)c1c(C)[nH]c(C(=O)N/N=C\c2ccccc2O)c1C	-65.5*	?	1.58µM*	1.41µM*	-8.0
CNC(=S)NCCC(c1ccccc1)c1ccccc1	-8.6	8.6%	7.08µM*	?	3.4
N/C(=N\c1nc2ccccc2o1)NC(=O)c1ccccc1Br	-0.1	4.8%	0.891µM*	-32.2%	3.9
O=C(Oc1c(CN2CCOCC2)cc(Cl)c2cccnc12)c1cccs1	-84.4*	2.6%	1.41µM*	1µM*	-85.9*
COc1cc(/C=N/Nc2ccccc2[N+](=O)[O-])cc(OC)c1O	0.0	0.0%	28.6%	0.5%	0.0
CN(C)C(N)=NCCC[C@H](N)C(=O)O	1.0	.	.	.	-23.6
COc1c(-c2coc3cc4c(cc3c2=O)CC(OC(C)=O)C(C)(C)O4)ccc2c1C=CC(C)(C)O2 (configuration not stated)	.	.	2.51µM*	1.26µM*	.
CC(=O)N1CCc2cc(S(=O)(=O)NCCC(=O)NC3CCCCCC3)ccc21	0.6	9.8%	?	0.4%	1.2
COC(=O)CC(NC(=S)NC(=O)c1ccccc1)c1ccc(Br)cc1 (configuration not stated)	-15.6	-6.9%	12.6µM*	?	.
O=C(Cc1ccccc1)NCC1CCCO1 (configuration not stated)	4.9	1.3%	-33.9%	-7.3%	3.7
CCCOc1ccc([N+](=O)[O-])cc1C1NC(=S)NC(c2ccccc2)=C1C(=O)OCC (configuration not stated)	-16.5	-3.7%	6.31µM*	20µM*	-9.6
Cc1cc(C)n(-c2ccc(C(=O)Nc3ccc(S(=O)(=O)N(C)C)cc3)cc2)n1	-19.5	-7.4%	?	-6.3%	0.0
Fc1ccccc1COc1ccc(/C=N/NC(=S)NCc2ccccc2)cc1	-8.7	13.1%	0.891µM*	1µM*	-2.4
COc1ccc(CNc2cc(C)ccc2C)c(OC)c1OC	-17.4	8.2%	-20.7%	-10.9%[0.365 µM]	-9.2
C/C(=N\NC(N)=S)c1ccc(-n2ccnc2)cc1	-9.4	11.2%	?	-8.5%	-3.0
Cc1noc2ncnc(Sc3ccc(Br)cc3)c12	0.0	-10.7%	3.98µM*	11.2µM*	1.0
COc1ccc(-c2ccc(/C=C3/C(=N)N4C(C)=CSC4=NC3=O)o2)c([N+](=O)[O-])c1	-20.0	-4.4%	11.2µM*	?	-6.6
COC(=O)c1ccc(NC(=O)CCS(=O)(=O)c2ccc(Br)cc2)cc1	-13.5	-0.3%	8.3%	11.2µM*	-0.6
CC(=O)c1ccc(NC(=S)NC(=O)/C=C/c2ccccc2)cc1	6.3	?	-23.5%	-13.9%	2.1
C#CC[N+]1(CC#Cc2ccccc2)CCCC1	4.9	4.3%	3.4%	-1.1%	6.5
